Laboratory results reported in the supplement of paper PMC10849652.
The full data set covers some 8,800 targets. This sample favours those with a hit. About 0.5% of all pairs of compound and target were hits.

Assays:
Experiment in all cases: log2 fold change, soluble protein after heating vs DMSO (PISA); higher = thermal stabilisation; K562 lysate, 10 uM; active = over 0.2 and 3.5 SD of the protein, either way, in both replicates (recomputed)
[1] = compound: C1=CC=C(C=C1)[C@H](COC2=CC3=C(C=C2)NC(=O)N3)NC(=O)C4=CC=CN(C4=O)CC5=CC(=C(C=C5)F)F
How it was run: (§1)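 To prepare the extract, K562 pellets were dounce-homogenised in PBS pH 7.4 with 1 mM MgCl2, giving crude material at 1 mg/mL protein. This was treated with 10 μM compound for 30 min, then heated in aliquots for 3 min over 48°C-58°C before pooling and addition of NP-40 to 0.5% at 4°C. Centrifugation at 21,000xg for 90 min left soluble protein in the supernatant, which TMTpro 16plex LC-MS/MS quantified with equalised channel sums. Results are log-two fold changes in thermal stability compared with solvent controls, from duplicates.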

[2] = compound: CC1=C(SC2=C1C(=N[C@H](C3=NN=C(N32)C)CC(=O)N)C4=CC=C(C=C4)Cl)C
How it was run: as §1

[3] = compound: CC1=C2C(=CC=C1)N=C(N(C2=O)C3=CC=CC=C3C)CN4C=NC5=C(N=CN=C54)N
How it was run: as §1

[4] = compound: Cc1sc2c(c1C)C(c1ccc(Cl)cc1)=N[C@@H](CC(=O)OC(C)(C)C)c1nnc(C)n1-2
How it was run: as §1

[5] = compound: c1ccc([C@@H]2C[C@H]2NC2CCNCC2)cc1
How it was run: as §1

Measured: log2 fold change

NT5DC2 isoform 2 (UniProt Q9H857)
inactive: [1] 0.021 | [2] -0.026 | [3] 0.009 | [4] 0.051 | [5] -0.022

MTHFD1, A0A384N5Y3
inactive: [1] -0.003 | [2] -0.002 | [3] 0.015 | [4] 0.018 | [5] 0.071

NOSTRIN (UniProt Q8IVI9)
Chain of UniProt Q8IVI9 (Q8IVI9 whole entry, looked up): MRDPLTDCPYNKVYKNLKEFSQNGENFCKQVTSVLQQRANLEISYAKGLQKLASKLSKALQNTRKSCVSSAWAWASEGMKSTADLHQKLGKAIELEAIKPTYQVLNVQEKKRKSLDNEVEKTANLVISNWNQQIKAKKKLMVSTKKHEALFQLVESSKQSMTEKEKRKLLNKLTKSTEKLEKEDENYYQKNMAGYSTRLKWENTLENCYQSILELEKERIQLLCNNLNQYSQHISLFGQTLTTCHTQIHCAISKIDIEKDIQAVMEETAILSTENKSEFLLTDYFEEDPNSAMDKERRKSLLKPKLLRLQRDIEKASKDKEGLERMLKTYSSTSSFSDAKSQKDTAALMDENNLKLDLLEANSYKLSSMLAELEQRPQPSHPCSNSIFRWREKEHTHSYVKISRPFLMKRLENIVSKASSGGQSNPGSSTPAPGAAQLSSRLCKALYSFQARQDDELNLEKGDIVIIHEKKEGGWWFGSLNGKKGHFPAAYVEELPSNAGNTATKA
inactive: [1] -0.061 | [2] 0.039 | [3] 0.017 | [4] -0.092 | [5] 0.017

NUB1 (UniProt Q9Y5A7)
inactive: [1] -0.011 | [2] 0.029 | [3] 0.025 | [4] 0.013 | [5] 0.039

NUMB (UniProt P49757)
Chain of UniProt P49757 (P49757 whole entry, looked up): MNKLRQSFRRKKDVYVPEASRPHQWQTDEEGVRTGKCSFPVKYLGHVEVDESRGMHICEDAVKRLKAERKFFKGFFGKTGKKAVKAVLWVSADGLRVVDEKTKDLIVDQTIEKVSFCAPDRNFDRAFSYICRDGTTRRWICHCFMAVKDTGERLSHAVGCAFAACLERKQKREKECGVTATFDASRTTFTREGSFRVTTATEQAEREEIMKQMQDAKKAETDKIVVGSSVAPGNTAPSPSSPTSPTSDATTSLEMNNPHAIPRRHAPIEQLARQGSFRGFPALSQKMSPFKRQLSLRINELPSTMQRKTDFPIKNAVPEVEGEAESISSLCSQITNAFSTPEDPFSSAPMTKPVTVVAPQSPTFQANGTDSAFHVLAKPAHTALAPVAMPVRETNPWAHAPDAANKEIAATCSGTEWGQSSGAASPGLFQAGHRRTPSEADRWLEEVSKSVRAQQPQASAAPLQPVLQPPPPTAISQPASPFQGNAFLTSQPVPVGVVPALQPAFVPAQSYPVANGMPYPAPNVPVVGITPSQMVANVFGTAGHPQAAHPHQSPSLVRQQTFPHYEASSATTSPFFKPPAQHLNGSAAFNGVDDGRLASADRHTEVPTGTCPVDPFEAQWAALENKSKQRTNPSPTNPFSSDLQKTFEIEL
inactive: [1] 0.001 | [2] 0.034 | [3] 0.009 | [4] 0.004 | [5] -0.032

NPLOC4 isoform 2 (UniProt Q8TAT6)
Chain of UniProt Q8TAT6 (Q8TAT6 whole entry, looked up): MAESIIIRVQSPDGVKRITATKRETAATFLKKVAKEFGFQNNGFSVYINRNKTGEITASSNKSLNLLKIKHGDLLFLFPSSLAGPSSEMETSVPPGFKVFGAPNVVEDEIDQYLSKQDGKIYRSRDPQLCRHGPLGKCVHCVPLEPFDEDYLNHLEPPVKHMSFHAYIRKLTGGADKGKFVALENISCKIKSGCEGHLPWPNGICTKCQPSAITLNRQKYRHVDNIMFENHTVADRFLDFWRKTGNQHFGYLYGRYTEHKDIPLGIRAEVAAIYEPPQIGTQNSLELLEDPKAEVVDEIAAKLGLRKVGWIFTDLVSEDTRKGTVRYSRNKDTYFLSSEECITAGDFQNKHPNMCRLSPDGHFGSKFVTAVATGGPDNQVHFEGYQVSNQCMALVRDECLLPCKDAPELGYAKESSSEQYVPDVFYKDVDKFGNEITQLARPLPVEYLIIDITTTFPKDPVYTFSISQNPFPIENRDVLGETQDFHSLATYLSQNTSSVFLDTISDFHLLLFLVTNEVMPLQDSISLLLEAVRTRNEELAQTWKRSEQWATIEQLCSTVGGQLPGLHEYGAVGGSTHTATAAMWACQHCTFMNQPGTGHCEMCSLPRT
inactive: [1] 0.035 | [2] 0.017 | [3] 0.025 | [4] -0.012 | [5] -0.064

MSI2 (UniProt Q96DH6)
Chain of UniProt Q96DH6 (Q96DH6 whole entry, looked up): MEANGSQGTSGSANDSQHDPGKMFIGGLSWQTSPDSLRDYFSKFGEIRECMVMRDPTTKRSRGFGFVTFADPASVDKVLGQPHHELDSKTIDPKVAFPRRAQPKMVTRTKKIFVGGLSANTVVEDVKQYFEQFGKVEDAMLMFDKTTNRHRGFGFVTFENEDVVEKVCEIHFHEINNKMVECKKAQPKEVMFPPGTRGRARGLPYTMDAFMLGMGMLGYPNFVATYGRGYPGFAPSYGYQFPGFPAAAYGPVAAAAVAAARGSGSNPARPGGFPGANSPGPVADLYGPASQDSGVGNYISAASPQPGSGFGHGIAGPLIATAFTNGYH
inactive: [1] -0.007 | [2] -0.007 | [3] -0.001 | [4] 0.048 | [5] 0.071

MRPS12 (UniProt O15235)
inactive: [1] 0 | [2] 0.019 | [3] 0.053 | [4] 0.039 | [5] 0.026

PARP14 (UniProt Q460N5)
Chain of UniProt Q460N5 (Q460N5 whole entry, looked up): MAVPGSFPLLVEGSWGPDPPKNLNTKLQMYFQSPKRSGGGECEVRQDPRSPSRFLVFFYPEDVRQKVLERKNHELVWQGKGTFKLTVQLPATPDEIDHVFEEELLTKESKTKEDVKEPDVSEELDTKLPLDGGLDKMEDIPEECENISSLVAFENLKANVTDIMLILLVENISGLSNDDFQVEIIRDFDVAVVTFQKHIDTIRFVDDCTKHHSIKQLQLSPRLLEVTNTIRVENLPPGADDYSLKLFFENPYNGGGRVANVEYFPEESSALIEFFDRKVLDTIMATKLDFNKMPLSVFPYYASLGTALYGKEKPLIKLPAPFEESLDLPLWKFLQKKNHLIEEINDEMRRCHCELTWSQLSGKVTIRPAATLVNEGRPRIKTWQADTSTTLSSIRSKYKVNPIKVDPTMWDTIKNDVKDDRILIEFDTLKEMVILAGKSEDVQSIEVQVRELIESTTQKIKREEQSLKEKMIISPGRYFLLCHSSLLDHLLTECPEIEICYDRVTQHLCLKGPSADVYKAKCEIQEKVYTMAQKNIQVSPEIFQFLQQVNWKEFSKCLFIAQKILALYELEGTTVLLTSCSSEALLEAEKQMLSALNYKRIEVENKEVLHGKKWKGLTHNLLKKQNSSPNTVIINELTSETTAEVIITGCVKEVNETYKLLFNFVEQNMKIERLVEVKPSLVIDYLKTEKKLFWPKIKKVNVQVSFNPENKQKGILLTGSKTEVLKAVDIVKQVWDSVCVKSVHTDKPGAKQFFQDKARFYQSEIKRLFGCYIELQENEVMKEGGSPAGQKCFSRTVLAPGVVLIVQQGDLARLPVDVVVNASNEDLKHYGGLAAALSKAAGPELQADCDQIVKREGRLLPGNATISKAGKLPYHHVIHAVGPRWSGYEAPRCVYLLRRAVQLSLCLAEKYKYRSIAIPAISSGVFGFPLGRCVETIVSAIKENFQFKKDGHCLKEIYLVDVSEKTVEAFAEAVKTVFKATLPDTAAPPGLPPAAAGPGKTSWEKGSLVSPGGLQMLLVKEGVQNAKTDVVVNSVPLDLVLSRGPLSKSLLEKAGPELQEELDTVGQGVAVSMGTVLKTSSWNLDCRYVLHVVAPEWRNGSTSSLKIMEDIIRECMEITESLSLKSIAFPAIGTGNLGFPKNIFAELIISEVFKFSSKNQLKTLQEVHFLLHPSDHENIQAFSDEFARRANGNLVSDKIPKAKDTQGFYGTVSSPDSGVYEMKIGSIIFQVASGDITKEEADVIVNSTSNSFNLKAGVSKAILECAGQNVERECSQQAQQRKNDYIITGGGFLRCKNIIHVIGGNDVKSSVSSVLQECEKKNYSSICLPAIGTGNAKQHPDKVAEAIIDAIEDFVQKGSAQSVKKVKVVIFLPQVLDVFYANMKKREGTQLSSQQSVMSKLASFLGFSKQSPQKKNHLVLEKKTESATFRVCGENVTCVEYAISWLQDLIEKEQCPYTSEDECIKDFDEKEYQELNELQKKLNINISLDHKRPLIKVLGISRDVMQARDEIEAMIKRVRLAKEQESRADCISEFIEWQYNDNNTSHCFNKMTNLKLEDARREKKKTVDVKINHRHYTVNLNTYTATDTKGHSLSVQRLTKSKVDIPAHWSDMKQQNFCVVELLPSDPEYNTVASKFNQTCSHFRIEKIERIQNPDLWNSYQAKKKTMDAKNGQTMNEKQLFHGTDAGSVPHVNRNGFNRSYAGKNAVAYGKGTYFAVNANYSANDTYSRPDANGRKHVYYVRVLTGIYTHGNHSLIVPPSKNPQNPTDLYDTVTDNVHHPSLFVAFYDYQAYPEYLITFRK
inactive: [1] 0.021 | [2] -0.003 | [3] 0.063 | [4] -0.028 | [5] -0.045

NARS2 (UniProt Q96I59)
Chain of UniProt Q96I59 (Q96I59 whole entry, looked up): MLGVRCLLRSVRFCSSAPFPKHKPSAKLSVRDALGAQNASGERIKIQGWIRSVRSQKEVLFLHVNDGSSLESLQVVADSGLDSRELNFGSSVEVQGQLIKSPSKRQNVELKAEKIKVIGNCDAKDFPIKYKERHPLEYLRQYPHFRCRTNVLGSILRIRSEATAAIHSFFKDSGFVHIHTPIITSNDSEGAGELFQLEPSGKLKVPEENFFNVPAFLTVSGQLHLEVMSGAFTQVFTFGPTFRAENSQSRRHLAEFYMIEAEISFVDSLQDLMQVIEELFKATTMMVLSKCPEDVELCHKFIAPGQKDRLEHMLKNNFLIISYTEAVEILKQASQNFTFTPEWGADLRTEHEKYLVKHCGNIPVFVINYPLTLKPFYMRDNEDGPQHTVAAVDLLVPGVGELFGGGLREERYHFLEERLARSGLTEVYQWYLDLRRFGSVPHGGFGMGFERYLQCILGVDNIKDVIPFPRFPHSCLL
inactive: [1] 0.013 | [2] 0.024 | [3] 0.092 | [4] 0.053 | [5] -0.05

MYCBP2 (UniProt O75592)
inactive: [1] -0.006 | [2] -0.003 | [3] 0.017 | [4] 0.005 | [5] -0.005

NADK2 (UniProt Q4G0N4)
Chain of UniProt Q4G0N4 (Q4G0N4 whole entry, looked up): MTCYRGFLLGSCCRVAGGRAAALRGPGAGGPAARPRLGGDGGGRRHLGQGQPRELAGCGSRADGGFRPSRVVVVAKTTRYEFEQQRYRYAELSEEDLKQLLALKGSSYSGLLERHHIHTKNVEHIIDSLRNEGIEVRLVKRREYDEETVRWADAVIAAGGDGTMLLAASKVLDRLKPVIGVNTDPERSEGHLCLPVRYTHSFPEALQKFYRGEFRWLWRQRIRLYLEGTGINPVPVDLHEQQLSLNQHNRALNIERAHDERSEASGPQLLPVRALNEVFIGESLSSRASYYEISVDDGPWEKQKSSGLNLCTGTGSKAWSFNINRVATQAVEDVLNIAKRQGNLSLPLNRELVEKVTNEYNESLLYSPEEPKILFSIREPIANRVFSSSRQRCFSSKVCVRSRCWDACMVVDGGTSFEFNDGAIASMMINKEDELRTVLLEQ
inactive: [1] 0.057 | [2] 0.007 | [3] -0.006 | [4] 0.045 | [5] -0.012

MYCBP (UniProt Q99417)
Chain of UniProt Q99417 (Q99417 whole entry, looked up): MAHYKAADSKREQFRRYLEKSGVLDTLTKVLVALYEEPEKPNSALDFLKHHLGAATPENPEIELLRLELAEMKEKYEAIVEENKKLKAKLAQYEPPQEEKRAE
inactive: [1] 0.043 | [2] -0.087 | [3] -0.013 | [4] -0.022 | [5] -0.27
